G9a inh – qHTS Assay for Inhibitors of Histone Lysine Methyltransferase G9a; Histone-lysine N-methyltransferase EHMT2 (Homo sapiens), Q96KQ7; Potency, µM (doses to about 102 µM), without a hit: at the highest dose activity, negative = inhibition, most hits filed as inhibitors; AID 504332, 2011; actives 8.8% (n = 350,000); G9a H3K9 monomethylation, AlphaScreen, 2 h; also: % is scaled to controls: 0 for no effect and ±100 for the full control effect; nearly all actives have a fitted effect of over 75% in size
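Chemiluminescent proximity detection of H3K9 monomethylation, read after 10 min bead incubation in the dark. Reaction: 20 nM G9a, 500 nM biotin-H3K9 peptide, 20 uM SAM cofactor, 2 h, room temperature, following 15 min enzyme-compound preincubation.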
ALOX12 inh – Primary qHTS assay for inhibitors of human arachidonate 12S-lipoxygenase (ALOX12): Round 2 | Polyunsaturated fatty acid lipoxygenase ALOX12 (Homo sapiens), P18054 | purified 12hLO, xylenol orange hydroperoxide absorbance | Potency, µM (doses to about 108 µM), for inactives: at the top dose activity change, negative = inhibition, actives largely listed as inhibitors | actives 1.1% (n = 580,000); also: % is scaled to controls: 0 for no effect and ±100 for the full control effect
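Purified human 12hLO at 150 nM in 25 mM Hepes, 0.01% Triton X-100, pH 7.0, preincubated 15 min at room temperature with compound. Reaction started with 40 uM arachidonic acid, 30 min at room temperature. Hydroperoxide measured by Fe-xylenol orange, 573/405 nm absorbance ratio.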
VDR inh – Inhibitors of the vitamin D receptor (VDR): qHTS | VDR-SRC2-3 peptide fluorescence polarization, 2 h | Vitamin D3 receptor (Homo sapiens), P11473 | AID 504847, 2011 | Potency, µM, inactives show max response, negative = inhibition, usual class: inhibitors | actives 0.93% (n = 400,000); also: % is scaled to controls: 0 for no effect and ±100 for the full control effect
Target sequence (P11473 whole entry, looked up): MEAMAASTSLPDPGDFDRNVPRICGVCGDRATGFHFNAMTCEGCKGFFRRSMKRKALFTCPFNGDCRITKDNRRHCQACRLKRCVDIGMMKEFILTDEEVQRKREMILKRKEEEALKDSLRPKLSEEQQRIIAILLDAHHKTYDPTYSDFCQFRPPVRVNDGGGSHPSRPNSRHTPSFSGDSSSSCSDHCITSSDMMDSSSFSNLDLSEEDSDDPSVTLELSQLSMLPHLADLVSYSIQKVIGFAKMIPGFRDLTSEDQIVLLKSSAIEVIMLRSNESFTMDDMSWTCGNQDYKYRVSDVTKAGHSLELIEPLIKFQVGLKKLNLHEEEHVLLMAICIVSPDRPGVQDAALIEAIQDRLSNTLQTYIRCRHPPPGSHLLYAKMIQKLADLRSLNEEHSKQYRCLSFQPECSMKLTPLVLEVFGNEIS
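Two reagent solutions held at 4 deg C in the dark were dispensed, compounds pinned at 23 nl, and the mixture incubated 2 h at room temperature. Read-out: fluorescence polarization of VDR–SRC2-3 peptide binding.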
GRP78 ERSR act – qHTS for Inducers of the Endoplasmic Reticulum Stress Response (ERSR) in Human Glioma: qHTS; Potency, µM, without a hit: at the top dose activation, hits mostly activators; actives 0.02% (n = 420,000); AID 602332, 2012; U87-MG GRP78 promoter luciferase reporter, 16 h; also: series mostly up to about 76 µM; % of control where 0% means no effect; nearly all actives have a fitted effect of over 35% in size
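Stably transfected U87-MG human glioma cells carrying a GRP78-based luminescent sensor were seeded at 1000 cells/well, pin-dosed with compounds and incubated 16 h. Luciferase reagent was then added, and end-point luminescence was read after 10 min at room temperature.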
Sfp PPTase inh – qHTS Assay for Inhibitors of Bacillus subtilis Sfp phosphopantetheinyl transferase (PPTase). 4'-phosphopantetheinyl transferase ffp (Bacillus subtilis), Q9F4F7. Biochemical Sfp PPTase activity, qHTS. Potency, µM, without a hit: largest response in the series, negative = inhibition, actives largely listed as inhibitors. actives 3.5% (n = 310,000). AID 1490, 2009;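 also: the enzyme is Sfp with the accession as filed and its product quenches rhodamine fluorescence; 0% = enzyme reaction without inhibitor and -100% = no enzyme wells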
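Fluorescence-quenching assay with 15 nM Sfp, 5 uM rhodamine-CoA and 12.5 uM BHQ-2-labelled ybbR peptide in pH 7.6 Hepes/MgCl2 buffer. Enzyme was pre-incubated with compound for 15 min at room temperature. Rate was taken from the 30-min fluorescence change (525/598 nm).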
Active calls of the source: *; ? = inconclusive; / = no result given; [ ] = dose if it differs, or a comment. The entries come from a sample that favours hits as a whole. Calls follow the shape of the dose curve; as a rule, active = well fitted curve in the direction sought with a large enough effect; inconclusive = small, poorly fitted or top-dose-only effect, or another doubt; inactive = no such curve, though single readings can be large; an effect the other way counts as inactive or inconclusive. Potency is read from the fitted curve at half-maximal effect.

SMILES	G9a inh	ALOX12 inh	VDR inh	GRP78 ERSR act	Sfp PPTase inh
CCCC(=O)Nc1ccc2c(c1)nc1n2CCN(CCOC)C1	25µM*	?	-14%	0%	-13%
CNC(=S)NNC(=O)c1ccc(F)cc1	/	0%	/	/	/
CC(=O)NCc1ccc(C(=O)CSc2nnc(C3CC3)n2Cc2ccccc2)cc1	/	-4%	/	/	/
Cc1cccc(NC2=NS(=O)(=O)c3ccccc32)c1C	/	-20%	/	/	/
CCCc1cc(=O)oc2c(CNc3ccc(OCC)cc3)c(O)ccc12	40µM*	?	-14%	-4%	-2%
CC1=CC(=O)C2C(C)(C)CCC[C@@]2(C)[C@@]1(O)CCc1ccoc1 (stereo not given in full)	/	/	50µM*	-2%	-8%
COc1ccc2c(C)c(CCC(=O)Nc3ccc(C)cc3O)c(=O)oc2c1	/	-14%	/	/	/
CCOc1cc(N)c(C#N)cc1OCC	/	39%	/	/	/
COc1ccccc1Cn1ccnc1SCC(=O)Nc1ccc(C(C)=O)cc1	/	14%	/	/	/
COc1ccc(/C=N/N=C2\SCC(=O)N2c2c(C)n(C)n(-c3ccccc3)c2=O)cc1OC	8.9µM*	2%	-10%	-2%	9%
CC1CN(C2CCN(S(=O)(=O)c3ccccc3)CC2)CC(C)O1 (stereo not given)	?	?	-9%	0%	79µM*
CC1OC(CC(=O)O)CC2=C1C(=O)c1c(O)cccc1C2=O (stereo not given)	/	?	10µM*	-14%	/
Cc1ccc(-c2cc(C(=O)Nc3ccc(C#N)cc3)c3ccccc3n2)o1	/	13µM*	/	/	/
Cc1cccc(-n2c(SCC(=O)N3CC(=O)Nc4ccccc43)nc3ccccc3c2=O)c1C	45µM*	?	-11%	-5%	-17%
Cc1ccc(/C=C/C(=O)NCc2ccncc2)cc1	-9%	0%	-20%	1%	15%
O=C(OCc1ccc(I)cc1)c1ccc([N+](=O)[O-])cc1	/	0%	/	/	/
O=C1OCC2(CCN(Cc3c[nH]c4ccccc34)C2)N1Cc1ccccc1 (stereo not given)	/	50µM*	/	/	/
NS(=O)(=O)c1ccc(N/N=C/c2cccc(C(F)(F)F)c2)c([N+](=O)[O-])c1	/	1%	/	/	/
COCCn1c(-n2nc(C)cc2C)nc2c1c(=O)n(Cc1ccc(F)cc1)c(=O)n2C	/	-1%	/	/	/
CC(=O)Oc1ccc2occ(/C=N/c3cc(=O)[nH]c(=S)[nH]3)c(=O)c2c1	11µM*	?	28µM*	-6%	-28%
CNCCCOc1ccc2c(c1)CCC2	50µM*	-42%	-4%	-4%	-6%
Cc1c(C)n(CCCN(C)C)c2ncn3nc(-c4cccs4)nc3c12	/	-1%	/	/	/
CCc1ccccc1NC(=O)N1CCC(N(CCC(C)C)C2CCOCC2)CC1	/	63%	/	/	/
Cn1nc(-c2ccc(Cl)cc2)c2cc(C(=O)NCCN3CCOCC3)sc21	71µM*	-4%	-21%	-5%	-1%
COc1ccc2oc(C(=O)CCC(=O)O)c(N)c2c1	50µM*	-3%	-1%	2%	-7%
COc1cc2c(cc1OC)C(c1cc(OC)c(OC)cc1[N+](=O)[O-])N(C(C)=O)CC2 (stereo not given)	71µM*	7%	-21%	-7%	-4%
Cc1ccc(-c2nc3ccc(C(=O)O)cc3nc2-c2ccc(C)cc2)cc1	-12%	?	-6%	-1%	5%
CN(Cc1ccc(F)cc1)c1ccc2ncc(Nc3ccnc(N4CCOCC4)c3)n2n1	/	22%[176 µM]	/	/	/
O=C(/C=C/c1ccco1)N(Cc1cccs1)C1CC1	/	35µM*	/	/	/
COC(=O)c1cc(C(=O)OC)cc(S(=O)(=O)N2CCCC2c2nc3ccccc3[nH]2)c1 (stereo not given)	/	-4%	/	/	/

Source: PubChem (National Center for Advancing Translational Sciences (NCATS))
